ChEMBL document CHEMBL3988442, “University of Dundee, Small-Polar-MMV Screening Library” (2021)
For some of these results: Potency and affinity values are given separately.

Legend:
Set-up in all cases: scale not given: direction of the effect not stated beside the values
[1] = molecular target: Protein translocase subunit SecA (Escherichia coli (strain K12)) (UniProt P10408); experiment: Assay to Identify E. coli SecA ATPase Inhibitors; format: functional; settings: 30 µM
[2] = molecular target: T1, Ubiquitin-activating enzyme e1, putative (Leishmania donovani (strain BPK282A1)) (UniProt E9BSI1); experiment: Leishmania donovani Ubiquitin Activating Enzyme (LdE1); format: functional; settings: 30 µM
T1 sequence (whole entry): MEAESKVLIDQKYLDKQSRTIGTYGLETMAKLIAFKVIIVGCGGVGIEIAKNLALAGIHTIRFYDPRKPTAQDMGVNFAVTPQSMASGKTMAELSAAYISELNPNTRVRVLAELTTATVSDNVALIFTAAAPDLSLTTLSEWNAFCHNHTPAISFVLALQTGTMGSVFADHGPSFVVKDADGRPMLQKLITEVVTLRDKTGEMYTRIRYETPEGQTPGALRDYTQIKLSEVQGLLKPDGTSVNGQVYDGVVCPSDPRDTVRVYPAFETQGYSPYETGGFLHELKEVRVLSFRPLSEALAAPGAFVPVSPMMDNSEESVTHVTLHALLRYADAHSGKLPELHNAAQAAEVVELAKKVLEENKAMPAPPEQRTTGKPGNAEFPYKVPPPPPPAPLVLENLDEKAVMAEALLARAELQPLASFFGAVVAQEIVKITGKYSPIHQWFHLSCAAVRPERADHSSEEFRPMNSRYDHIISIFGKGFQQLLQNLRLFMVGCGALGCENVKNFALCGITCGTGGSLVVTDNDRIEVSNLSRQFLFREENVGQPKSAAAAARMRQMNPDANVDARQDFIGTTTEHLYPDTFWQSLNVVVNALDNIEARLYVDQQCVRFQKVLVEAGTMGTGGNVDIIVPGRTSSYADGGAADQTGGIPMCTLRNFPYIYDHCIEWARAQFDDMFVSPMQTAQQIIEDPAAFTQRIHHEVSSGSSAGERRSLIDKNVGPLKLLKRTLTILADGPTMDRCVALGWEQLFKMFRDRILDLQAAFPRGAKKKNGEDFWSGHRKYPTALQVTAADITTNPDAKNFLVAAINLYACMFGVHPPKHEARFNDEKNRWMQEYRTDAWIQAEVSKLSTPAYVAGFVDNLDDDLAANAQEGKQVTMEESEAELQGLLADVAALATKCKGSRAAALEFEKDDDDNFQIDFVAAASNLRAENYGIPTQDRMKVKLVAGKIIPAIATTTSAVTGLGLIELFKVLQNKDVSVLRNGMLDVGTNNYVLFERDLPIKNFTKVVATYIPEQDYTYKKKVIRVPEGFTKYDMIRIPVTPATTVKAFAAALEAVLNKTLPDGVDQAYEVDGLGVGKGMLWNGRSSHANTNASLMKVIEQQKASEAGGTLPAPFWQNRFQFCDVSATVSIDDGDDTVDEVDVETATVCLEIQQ

[3] = molecular target: AMP-activated protein kinase, AMPK (Homo sapiens) (UniProt P54646+O43741+P54619+Q9UGJ0+Q9Y478+Q13131+Q9UGI9); experiment: AMP-dependent Kinase enzyme assay. An in vitro enzyme assay that detects ADP turnover that is directly proportional to AMPK activity. This uses naive AMPK that is activated during the assay with MK-8722; format: functional; settings: 30 µM
[4] = molecular target: Sialic acid-binding Ig-like lectin 9 (Homo sapiens) (UniProt Q9Y336); experiment: Hs-Siglec9 ALPHAscreen SOP 20170721; settings: 10 µM
Trypanosoma cruzi = experiment: Trypanosoma cruzi phosphomannomutase and mannose-1-phosphate guanylyltransferase assay; format: functional; settings: 10 µM
[5] = molecular target: T2, Arginase-2, mitochondrial (Homo sapiens) (UniProt P78540); experiment: in vitro enzyme assay to detect the production of urea directly proportional to the activity of Arginase II; format: functional; settings: 33.3 µM; further: in the data most compounds retested in dose-response had high values
T2 sequence (whole entry): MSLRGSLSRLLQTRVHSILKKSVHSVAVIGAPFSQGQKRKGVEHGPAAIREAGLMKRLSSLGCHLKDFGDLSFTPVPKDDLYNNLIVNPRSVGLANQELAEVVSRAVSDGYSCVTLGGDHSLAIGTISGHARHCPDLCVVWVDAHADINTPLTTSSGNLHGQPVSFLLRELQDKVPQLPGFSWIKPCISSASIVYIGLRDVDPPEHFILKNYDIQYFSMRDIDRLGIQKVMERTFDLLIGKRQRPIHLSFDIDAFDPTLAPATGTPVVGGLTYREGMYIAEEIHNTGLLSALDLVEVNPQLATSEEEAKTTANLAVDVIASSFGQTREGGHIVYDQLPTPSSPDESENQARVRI

[6] = molecular target: T3, Proteasome subunit beta (Trypanosoma cruzi) (UniProt O96673); experiment: Trypanosoma cruzi proteasome chymotrypsin-like activity (TcProtChymo) assay.; further: in the data most compounds retested in dose-response had high values; format: functional; settings: 9.37 µM
T3 sequence (whole entry): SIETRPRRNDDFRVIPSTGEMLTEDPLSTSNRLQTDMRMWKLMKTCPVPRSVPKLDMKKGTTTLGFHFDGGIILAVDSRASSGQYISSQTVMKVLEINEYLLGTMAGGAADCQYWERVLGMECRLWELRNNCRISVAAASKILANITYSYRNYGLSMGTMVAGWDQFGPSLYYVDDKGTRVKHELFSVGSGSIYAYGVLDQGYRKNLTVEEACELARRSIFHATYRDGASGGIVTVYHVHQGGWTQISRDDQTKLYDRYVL

Homo sapiens = species: Homo sapiens; experiment: To identify inhibition of the IFN signalling (Jak-Stat) pathway via expression of an eGFP reporter gene under the control of an IFN-stimulated response element (ISRE) containing MxA promoter.; format: functional; settings: 30 µM
[7] = molecular target: T4, Tyrosyl-tRNA synthetase, putative (Trypanosoma cruzi (strain CL Brener)) (UniProt Q4DSP6); experiment: Trypanosoma cruzi tyrosyl tRNA synthetase (TcYRS) _High Tyrosine SOP; format: functional; settings: 30 µM; further: in the data most compounds retested in dose-response had high values
T4 sequence (whole entry): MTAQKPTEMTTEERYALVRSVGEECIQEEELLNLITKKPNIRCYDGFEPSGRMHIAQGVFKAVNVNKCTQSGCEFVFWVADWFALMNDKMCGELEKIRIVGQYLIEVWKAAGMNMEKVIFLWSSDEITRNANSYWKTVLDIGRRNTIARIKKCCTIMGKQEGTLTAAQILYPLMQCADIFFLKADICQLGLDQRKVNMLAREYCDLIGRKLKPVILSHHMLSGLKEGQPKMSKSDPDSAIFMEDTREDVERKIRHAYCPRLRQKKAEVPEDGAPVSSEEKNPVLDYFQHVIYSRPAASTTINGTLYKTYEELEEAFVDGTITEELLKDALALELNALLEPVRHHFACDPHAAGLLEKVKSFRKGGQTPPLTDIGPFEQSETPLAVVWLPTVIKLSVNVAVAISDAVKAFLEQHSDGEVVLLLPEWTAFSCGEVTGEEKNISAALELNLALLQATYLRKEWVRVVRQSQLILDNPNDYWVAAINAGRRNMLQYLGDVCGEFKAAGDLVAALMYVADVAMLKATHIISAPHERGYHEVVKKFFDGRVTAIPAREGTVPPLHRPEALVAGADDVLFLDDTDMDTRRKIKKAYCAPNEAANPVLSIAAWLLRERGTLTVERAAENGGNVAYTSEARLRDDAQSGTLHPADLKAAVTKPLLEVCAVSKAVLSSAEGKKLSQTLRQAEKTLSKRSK

[8] = molecular target: T4, Tyrosyl-tRNA synthetase, putative (Trypanosoma cruzi (strain CL Brener)); experiment: Trypanosoma cruzi tyrosyl tRNA synthetase (TcYRS) SOP; format: functional; settings: 30 µM
[9] = molecular target: Chromo domain-containing protein 1 (Saccharomyces cerevisiae (strain ATCC 204508 / S288c) (Baker's yeast)) (UniProt P32657); experiment: ScCHD-1 Enzyme Inhibition Assay; format: functional; settings: 30 µM; further: in the data most compounds retested in dose-response had high values
Chain of Chromo domain-containing protein 1 (Saccharomyces cerevisiae (strain ATCC 204508 / S288c) (Baker's yeast)) (P32657 whole entry, the tested form may be a part): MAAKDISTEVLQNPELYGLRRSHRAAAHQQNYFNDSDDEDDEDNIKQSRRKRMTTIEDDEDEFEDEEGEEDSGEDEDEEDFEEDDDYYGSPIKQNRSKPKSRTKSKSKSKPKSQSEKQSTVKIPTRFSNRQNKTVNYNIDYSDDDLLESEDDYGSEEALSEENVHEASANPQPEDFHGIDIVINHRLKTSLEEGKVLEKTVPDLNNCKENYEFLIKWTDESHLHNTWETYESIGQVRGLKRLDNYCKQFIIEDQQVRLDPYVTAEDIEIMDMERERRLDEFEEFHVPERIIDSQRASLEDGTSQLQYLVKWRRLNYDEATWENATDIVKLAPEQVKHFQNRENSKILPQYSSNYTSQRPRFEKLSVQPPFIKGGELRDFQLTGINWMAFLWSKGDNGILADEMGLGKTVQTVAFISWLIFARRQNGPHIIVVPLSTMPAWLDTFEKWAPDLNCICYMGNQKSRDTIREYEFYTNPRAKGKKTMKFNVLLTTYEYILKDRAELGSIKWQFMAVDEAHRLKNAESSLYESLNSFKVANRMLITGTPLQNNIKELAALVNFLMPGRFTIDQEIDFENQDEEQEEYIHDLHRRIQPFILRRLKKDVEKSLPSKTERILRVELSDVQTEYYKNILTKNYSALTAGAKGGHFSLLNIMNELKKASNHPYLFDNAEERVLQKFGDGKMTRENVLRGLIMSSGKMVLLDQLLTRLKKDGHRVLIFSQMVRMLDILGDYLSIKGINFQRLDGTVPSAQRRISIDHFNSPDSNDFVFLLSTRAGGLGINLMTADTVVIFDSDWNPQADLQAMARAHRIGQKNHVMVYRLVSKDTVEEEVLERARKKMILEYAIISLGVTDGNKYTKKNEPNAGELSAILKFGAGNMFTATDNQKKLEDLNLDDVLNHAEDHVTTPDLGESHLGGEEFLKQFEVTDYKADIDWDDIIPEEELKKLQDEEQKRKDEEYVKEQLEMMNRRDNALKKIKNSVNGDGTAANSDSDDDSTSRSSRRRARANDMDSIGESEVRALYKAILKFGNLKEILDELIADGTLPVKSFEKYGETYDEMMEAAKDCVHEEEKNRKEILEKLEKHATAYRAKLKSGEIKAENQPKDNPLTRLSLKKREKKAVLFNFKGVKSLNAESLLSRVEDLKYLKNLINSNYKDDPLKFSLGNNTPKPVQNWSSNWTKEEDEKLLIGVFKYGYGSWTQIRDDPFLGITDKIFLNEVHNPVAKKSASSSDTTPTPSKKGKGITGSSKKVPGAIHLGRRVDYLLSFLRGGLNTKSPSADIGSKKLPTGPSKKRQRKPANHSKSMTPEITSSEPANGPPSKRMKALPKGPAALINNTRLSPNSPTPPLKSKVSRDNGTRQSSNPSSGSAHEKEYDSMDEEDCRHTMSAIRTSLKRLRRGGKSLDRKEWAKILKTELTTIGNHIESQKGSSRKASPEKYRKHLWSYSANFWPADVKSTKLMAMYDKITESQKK

Chain of Sialic acid-binding Ig-like lectin 9 (Homo sapiens) (Q9Y336 whole entry): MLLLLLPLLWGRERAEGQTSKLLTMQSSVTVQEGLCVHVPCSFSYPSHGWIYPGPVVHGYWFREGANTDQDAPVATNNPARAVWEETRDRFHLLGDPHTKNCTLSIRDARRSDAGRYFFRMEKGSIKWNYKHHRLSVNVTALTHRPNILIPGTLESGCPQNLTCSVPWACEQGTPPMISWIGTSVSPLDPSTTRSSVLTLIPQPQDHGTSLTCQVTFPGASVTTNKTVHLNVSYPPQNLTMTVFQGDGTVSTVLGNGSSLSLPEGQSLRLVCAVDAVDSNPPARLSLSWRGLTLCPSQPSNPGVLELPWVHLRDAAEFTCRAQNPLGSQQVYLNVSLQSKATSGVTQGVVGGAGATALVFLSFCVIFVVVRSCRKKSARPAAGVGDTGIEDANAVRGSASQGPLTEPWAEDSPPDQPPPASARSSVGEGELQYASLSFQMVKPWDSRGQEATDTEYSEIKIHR
Chain of Protein translocase subunit SecA (Escherichia coli (strain K12)) (P10408 whole entry): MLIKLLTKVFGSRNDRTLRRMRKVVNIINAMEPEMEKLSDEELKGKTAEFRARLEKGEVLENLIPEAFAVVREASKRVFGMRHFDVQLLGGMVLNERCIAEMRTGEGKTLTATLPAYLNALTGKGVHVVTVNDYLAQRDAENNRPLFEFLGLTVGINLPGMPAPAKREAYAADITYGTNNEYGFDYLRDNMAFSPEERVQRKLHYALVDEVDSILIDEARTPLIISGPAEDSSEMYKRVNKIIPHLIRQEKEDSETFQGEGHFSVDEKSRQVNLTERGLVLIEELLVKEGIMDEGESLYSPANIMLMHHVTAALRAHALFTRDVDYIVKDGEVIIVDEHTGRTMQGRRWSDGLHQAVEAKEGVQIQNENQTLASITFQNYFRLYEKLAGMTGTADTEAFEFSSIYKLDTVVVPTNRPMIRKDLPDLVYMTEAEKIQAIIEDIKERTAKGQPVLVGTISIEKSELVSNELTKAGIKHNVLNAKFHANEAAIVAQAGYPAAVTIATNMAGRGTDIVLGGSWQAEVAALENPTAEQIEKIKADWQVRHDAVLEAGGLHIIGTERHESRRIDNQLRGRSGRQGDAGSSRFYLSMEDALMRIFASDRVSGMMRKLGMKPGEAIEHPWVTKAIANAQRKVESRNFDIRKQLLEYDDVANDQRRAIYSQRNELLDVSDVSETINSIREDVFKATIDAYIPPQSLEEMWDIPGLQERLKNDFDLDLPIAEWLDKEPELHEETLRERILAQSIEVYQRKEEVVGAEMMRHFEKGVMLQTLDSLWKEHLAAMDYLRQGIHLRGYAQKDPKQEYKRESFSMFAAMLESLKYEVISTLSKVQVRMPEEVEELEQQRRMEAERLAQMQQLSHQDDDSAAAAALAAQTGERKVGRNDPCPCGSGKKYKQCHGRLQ

Row | SMILES | Percent Effect [1] | Percent Effect [2] | Percent Effect [3] | Percent Effect [4] | Percent Effect (Trypanosoma cruzi) | Percent Effect [5] | Percent Effect [6] | Percent Effect (Homo sapiens) | Percent Effect [7] | Percent Effect [8] | Percent Effect [9]
1 | Cc1c(C(=O)NC(CN2CCCC2=O)c2ccccc2)cnn1C (stereo not given) | 0.252% | 10.5% | 1.96% | -5.31% | -4.7% | 6.9% | 7.69% | 19% | 3.43% | 9.76% | -6.11%
2 | CCN1CCOC(CNCc2ccccc2OCC(=O)N(C)C)C1 (stereo not given) | -1.78% | 0% | -9.78% | 0.0919% | 8.31% | -2.88% | -4.32% | -7.21% | 1.48% | 13.6% | -2.56%
3 | CCc1n[nH]c(C2CN(Cc3nccn3CC)CCO2)n1 (stereo not given) | -0.0966% | 20.8% | -2.5% | -14.5% | 2.45% | 6.53% | 9.62% | 7.94% | 12.4% | 25.9% | -16.2%
4 | O=C(CC1CC1)N1CCC2(CC1)CN(c1ncccn1)CCO2 | -2.48% | 2.67% | 5.17% | 6.83% | -6.89% | -5.83% | 5.9% | 9.78% | -5.32% | -1.28% | -7.95%
5 | COC(=O)c1cc(C(=O)N2CCOCC2(C)C)n(-c2ccccc2)n1 | -2.65% | 7.89% | 4.52% | 4.64% | 6.2% | -6.13% | 0% | -3.57% | 4.41% | 17.1% | -9.02%
6 | CCn1cnnc1CNC(=O)N1CCCN(C(C)=O)CC1 | -6.81% | 15.6% | -0.601% | 0.0707% | 0.881% | 4.84% | 12.7% | 1.78% | 10.5% | 25.9% | -20.1%
7 | CCC1CCCCN1C(=O)c1ccc2[nH]nnc2c1 (stereo not given) | 0.483% | 0% | -3.81% | -0.908% | -1.17% | 3.33% | 19.5% | 1.34% | 3.96% | -11% | -1.41%
8 | CCc1nc(CN2CCCN(C(=O)C(C)COC)CC2)cs1 (stereo not given) | -1.87% | 26% | -9.16% | 1.76% | 3% | 3.92% | 17.2% | 10.8% | 9.71% | 21.9% | -10.9%
9 | Cc1cc(CC(=O)N2CCCC2c2nc(C(C)C)no2)on1 (stereo not given) | -3.03% | 20.8% | -13.1% | 26.8% | 8.84% | 3.97% | 18.8% | 5.27% | 6.32% | 15.4% | -9.95%
10 | c1ccc(-n2ncc(CNCC3CCCN3c3cccnn3)n2)cc1 (stereo not given) | -3.03% | -28.9% | -19.7% | 8.84% | 11.7% | -5.4% | -3.64% | 6.81% | 12.3% | 18.5% | 0.0713%
11 | CCCc1n[nH]c(C2CN(CCNS(=O)(=O)CC)CCO2)n1 (stereo not given) | -1.25% | 19% | 4.75% | -2.28% | -0.718% | 1.5% | 12.9% | 18.3% | 8.33% | 15.2% | -20.1%
12 | N#Cc1cccnc1NCc1cccnc1N1CCC(C(N)=O)CC1 | -4.85% | 8.11% | -4.32% | 8.48% | 0.293% | -0.744% | 12.3% | 3.17% | 3.23% | 13.6% | 1.32%
13 | COCCOc1ccc(NC(=O)N2CCCC2c2cc(C)no2)cn1 (stereo not given) | -4.97% | 0% | 0.449% | 5.01% | -0.686% | -1.05% | 5.74% | 9.34% | 5.71% | 2.35% | -14.1%
14 | Cc1n[nH]c(C2CN(C(=O)c3cc(C4CC4)[nH]n3)CCO2)n1 (stereo not given) | -3.77% | 13% | 3.73% | 15.3% | -0.0979% | 0.632% | 9.78% | -11% | 5.71% | 11.8% | -11.2%
15 | CC(CN1CCN(C)CC1)NC(=O)c1cc(Cl)c2c(c1)OCO2 (stereo not given) | -11.8% | 1.39% | 140% | -0.639% | 0.68% | 1.77% | 8.42% | -2.86% | 6.32% | 10.3% | -2.31%
16 | COc1ccc(CNC2CCN(CCc3ccncc3)CC2)cc1O | -6.94% | 16.2% | -9.03% | 9.91% | 5.27% | 26.7% | 10.6% | -0.697% | -6.93% | 8.54% | -9.05%
17 | O=C(c1cc(Cl)c2c(c1)OCO2)N1CCN(c2nccs2)CC1 | -3.24% | 11% | -2.85% | 1.89% | 2.55% | 3.18% | 7.45% | 3.79% | 7.53% | 15% | -3.25%
18 | CCc1nnc2n1CCN(C(=O)c1cc(Br)c[nH]1)C2 | -5.48% | 23.4% | -0.82% | 9.55% | 8.05% | -1.78% | 13% | -20.8% | 9.71% | 19.5% | -10.3%
19 | COc1cc(OC)c(C2Nc3cc(Cl)ccc3C3=NCCN32)cc1OC (stereo not given) | -5.59% | -8% | -2.93% | 2.92% | 6.89% | -3.5% | 1.32% | -10.9% | 7.45% | 14.1% | -5.67%
20 | COc1cccc(CN2CCN(C(=O)CN3CCOCC3)CC2)n1 | 0.629% | -10.5% | -3.06% | 3.57% | 4.76% | 3.6% | 4.99% | 7.19% | 2.46% | 6.17% | 2.89%
